WT yeast gro inh: growth inhibition of WT yeast, mitochondrial fusion screen | mitochondrial fusion phenotypic screen, WT strain | inhibition, % at 10 µM | 190,000 compounds, 2.1% hits | AID 1362; in the data active means inhibition above about 58%; tested in S. cerevisiae
L major viab: Leishmania major promastigote growth inhibition; Leishmania major promastigotes, resazurin fluorescence viability; inhibition, % at 10 µM; 200,000 compounds, 9% hits; AID 1063; in the data active means inhibition above about 50%;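 further: promastigotes grown with compound for 44 hours at 28 °C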
RAM inhibit: inhibitors of the yeast RAM network | S. cerevisiae dse1pr::URA3 reporter, 5-FOA growth OD615, 2 d; analog-sensitive cbk1-as2 kinase mutant strain | inhibition, % at 50 µM | 190,000 compounds, 1.8% hits | AID 868;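 active means inhibition above a set limit, 3 SD over mean compound inhibition, cut at about 8.4% in these data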;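 further: 0% = DMSO-only wells with no growth and 100% = 10 µM 1-NA-PP1 full growth; inhibition rescues growth on 5-FOA so higher OD means more RAM inhibition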
CHOP inh: CHOP inhibition in unfolded protein response | CHO-K1 CHOP-promoter luciferase, tunicamycin-induced, 15-18 h | inhibition, % at 10 µM | 220,000 compounds, 3.8% hits | AID 2732;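 active means compounds that reduced the stress-induced luciferase reporter signal by more than about 70% of percent inhibition, limit read from the data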;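 further: 0% = tunicamycin plus vehicle and 100% = wells without tunicamycin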
An asterisk follows results filed as active; · = no result shown. Compounds with a hit are over-represented: about 13% of the library has one in this group of screens.

SMILES	WT yeast gro inh	L major viab	RAM inhibit	CHOP inh
C=CCN(c1ccc(C(=O)Nc2ccc(C)c(C)c2)cc1)S(C)(=O)=O	-25.1	54.7*	1.3	37.0
Cc1cccc(N(CC(=O)NCCSc2nc3ccccc3s2)S(=O)(=O)c2ccccc2)c1	-16.1	49.9	10.8*	24.6
Cc1ccc(S(=O)(=O)Nc2ccc(C(=O)Nc3cc(C)on3)cc2)cc1	-16.0	6.7	5.4	31.5
CC(=O)Oc1cc2cccc(OC(C)=O)c(=O)c2c(OC(C)=O)c1OC(C)=O	24.6	-11.7	1.1	52.5
CCOC(=O)c1c(C)[nH]c(C(=O)OCCOc2ccccc2C)c1C	1.4	-2.4	4.5	74.3*
COc1ccccc1NC(=O)CN1CCN(CC(=O)Nc2ccc3c(c2)OCCO3)CC1	5.3	55.4*	0.5	36.8
N#C/C(=C\c1ccco1)C(=O)Nn1cnnc1	-2.2	-3.7	-0.8	20.9
O=C(NCc1ccccc1Cl)c1ccccc1CCc1ccccc1	-9.8	53.7*	5.7	39.6
Cc1ccc(Oc2ccc(-c3nnc(-c4ccccc4)o3)cc2[N+](=O)[O-])cc1C	-10.8	59.7*	4.3	48.3
COc1ccc(CCN(C(=O)C(F)(F)F)C(C(=O)NC2CCCCC2)c2cccs2)cc1 (configuration not stated)	43.3	26.5	2.4	15.7
O=C(O)c1ccccc1C(=O)N1CC=C(c2ccccc2)CC1	1.9	89.8*	1.1	31.7
COc1ccc2c(c1)CCC1C2CC[C@@]2(C)C1CC[C@@H]2NCCCCCCN1C(=O)C=CC1=O (some centres not stated)	·	·	·	3.6
CCCOc1cc(N(CC)CC)ccc1/C=C(/C#N)c1nc2ccc(C)cc2[nH]1	7.1	66.0*	4.3	41.2
c1coc(CNc2nc(N3CCCCC3)nc3ccccc23)c1	-5.5	96.2*	1.4	-13.4
Cc1noc(NC(=O)c2ccccc2C(F)(F)F)c1C#N	-8.4	-3.0	-0.7	3.7
Cc1nc(N2CCCCC2)c2c(C)c(C(=O)Nc3ccccc3C(F)(F)F)sc2n1	65.9*	41.9	0.6	70.6*
Cc1ccc(C(N)=Nc2ccccc2)cc1	·	·	·	0.8
Cc1cc(=S)c2cccc(C)c2[nH]1	54.3	-2.7	1.0	2.6
Cc1ccccc1C(=O)NC(=S)NCCC1=CCCCC1	71.2*	6.6	0.9	-11.1
Nc1ccc(C23CC4CC(CC(C4)C2)C3)cc1	10.7	10.3	0.8	74.7*
COc1ccc(Cl)cc1NC(=O)CN(C)CC(=O)Nc1ccccc1N1CCOCC1	17.1	54.4*	0.5	-11.4
O=C(c1ccncc1)N1CCN(C2CCC(c3ccccc3)CC2)CC1 (configuration not stated)	·	·	·	21.2
CC(c1ccccc1)N(CC(=O)NC1CCCCC1)S(=O)(=O)c1cccc(C(F)(F)F)c1 (configuration not stated)	69.5*	36.6	8.2	63.0
Cc1ccc2cc(S(=O)(=O)NCCCN3CCOCC3)ccc2c1	11.2	93.2*	-0.9	8.9
COc1ccc(OCC#CCN2CC(C)OC(C)C2)cc1 (configuration not stated)	1.6	56.9*	1.1	7.5
SMILES	WT yeast gro inh	L major viab	RAM inhibit	CHOP inh
COc1ccc(/C=C/C(=O)NC(=S)Nc2ccc(S(=O)(=O)Nc3cc(OC)ncn3)cc2)cc1	-4.1	-4.6	8.7*	20.1
Cc1ccc(NC(=O)CS(=O)(=O)c2c[nH]c3ccccc23)c(C)c1	-10.9	2.6	0.2	21.4
CCCc1cc(=O)[nH]c(-n2[nH]c3c(c2=O)CCCC3)n1	-3.2	93.8*	-0.8	30.4
Cc1ccc(COc2ccc(/C=N/O)cc2)cc1	-8.6	58.1*	-0.1	17.4
CCC1(c2ccc(Cl)cc2)NC(=S)N(c2ccc(C)cc2)N1 (configuration not stated)	67.8*	-13.4	0.3	-6.2
CC(C(=O)Nc1ccc(OCc2ccccc2)cc1)N1CCCC1 (configuration not stated)	-15.4	19.4	0.8	2.0
COc1ccccc1NC(=O)Cc1noc(CSc2n[nH]c(N)n2)n1	17.4	-1.4	1.4	7.1
Cc1ccc(-n2c(C)nc3c(cnn3-c3ccc(F)cc3)c2=O)cc1	5.0	2.2	6.2	47.6
O=C(N=Nc1c(O)[nH]c2ccc(Br)cc12)c1cc(-c2cccs2)nc2ccccc12	-9.7	21.6	5.1	-7.4
COc1ccc(Cn2c(N)c(C#N)c3nc4ccccc4nc32)cc1OC	-5.9	18.0	6.0	24.4
CCCCCCNC(=O)c1c(O)c2ccccc2[nH]c1=O	6.2	-4.2	5.3	87.7*
CCCC(=O)c1cc2c(cc1NC(=O)c1ccccc1F)OCCO2	-6.2	-2.9	7.3	0.6
O=C(NCc1ccccc1)C1=C[C@@H](C2CC2)C[C@@H](OCc2ccc(CO)cc2)O1	-8.1	3.1	0.1	24.8
CCOc1ccccc1-n1nnnc1SCC(=O)Nc1cc(C)on1	8.1	5.9	1.6	-10.0

Screening results: PubChem, several laboratories
